# Measured values from PubChem BioAssay (Tox21).
# Inconclusive results are not listed. Active and inactive are the calls of the source. Calls come from the whole dose curve; as a rule, active = well fitted activation curve with a large enough effect in the signal ratio in the repeat runs (not every such curve was filed as active); inconclusive = weak or mixed curves, or effect the other way; inactive = flat fitted curve, though single readings scatter; the % refers to the signal ratio.
# Molecular target: Bile acid receptor (Homo sapiens) (UniProt Q96RI1)
# Sequence (Q96RI1 whole entry, looked up): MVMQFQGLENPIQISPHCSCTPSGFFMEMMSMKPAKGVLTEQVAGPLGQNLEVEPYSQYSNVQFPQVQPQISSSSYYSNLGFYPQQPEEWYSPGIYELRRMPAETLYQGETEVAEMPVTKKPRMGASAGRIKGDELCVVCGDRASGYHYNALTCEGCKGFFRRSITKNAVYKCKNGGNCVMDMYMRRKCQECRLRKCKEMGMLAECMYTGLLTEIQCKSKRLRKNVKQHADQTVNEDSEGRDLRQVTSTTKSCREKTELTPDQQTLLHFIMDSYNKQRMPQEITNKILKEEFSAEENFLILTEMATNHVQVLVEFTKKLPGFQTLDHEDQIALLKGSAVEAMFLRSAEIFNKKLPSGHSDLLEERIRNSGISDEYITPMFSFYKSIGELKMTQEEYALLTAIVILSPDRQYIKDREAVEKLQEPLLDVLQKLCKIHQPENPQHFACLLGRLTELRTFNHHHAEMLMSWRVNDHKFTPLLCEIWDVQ
# Assay: qHTS assay to identify small molecule agonists of the farnesoid-X-receptor (FXR) signaling pathway (AID 743220)
# Conditions: HEK293T FXR-UAS-bla, beta-lactamase FRET ratio, 16 h; series mostly up to 62.6 µM
# From the text: National Center for Advancing Translational Sciences [NCATS]
# NIH Chemical Genomics Center [NCGC]
# U.S. Environmental Protection Agency [EPA]
# National Institutes of Environmental Health Sciences [NIEHS]
# National Toxicology Program [NTP]
# U.S. Food and Drug Administration [FDA]
# The farnesoid-X-receptor (FXR), a nuclear hormone receptor, is highly expressed in liver, intestine, kidney and adrenal cortex. Natural ligands of FXR are the bile acids (Cholic acid, Chenodeoxy cholic acid etc). FXR is an important regulator of diverse metabolic pathways, including the bile acid homeostasis, lipid and glucose metabolisms. FXR regulates the expression of target genes by binding either as a monomer or as a heterodimer with the retinoid X receptor (RXR). Numerous studies have reported that FXR exerts protective function during cholestasis, diabetes, liver regeneration, and cancer. To identify compounds that activate FXR signaling, GeneBLAzer FXR-UAS-bla HEK 293T cell line (Invitrogen, Carlsbad, CA) containing a beta-lactamase reporter gene under the control of a UAS response element was used to screen the Tox21 10K compound library.
# Tox21 Assay Protocol Summary:
# FXR-bla cells were dispensed at 5000 cells/5uL/well in 1536-well black wall/clear bottom plates using a Multidrop Combi (Thermo Fisher Scientific, Waltham, MA) dispenser. After the assay plates were incubated at 37C and 5% CO2 for 5 h, 23 nL of compounds dissolved in DMSO, positive controls or DMSO only was transferred to the assay plate by a Pintool station (Kalypsys, San Diego, CA). The assay plates were incubated at 37C for 16 h. After 1 uL of LiveBLAzerTM B/G FRET substrate was added using a Bioraptr Flying Reagent Dispenser (FRD) workstation (Beckman Coulter, Indianapolis, IN), the plates were incubated at room temperature for 2 h, and fluorescence intensity was measured by an Envision plate reader (PerkinElmer, Shelton, CT).
row,Structure (SMILES),outcome
1,N[C@@H](Cc1ccc(Oc2cc(I)c(O)c(I)c2)c(I)c1)C(=O)O,inactive
2,Cn1c(N)nc2c3cccnc3ccc21,inactive
3,CC(O)CCl (stereo not given),inactive
4,CN(CCO)CCO,inactive
5,CCc1cc(OC)c(C[C@H](C)N)cc1OC,inactive
6,BrCc1ccc(Br)cc1,inactive
7,Cc1ccc2c(c1)C1CN(C)CCC1N2 (stereo not given),inactive
8,COP(=O)(O)OC,inactive
9,C#CC(C)(C)O,inactive
10,CON(C)C(=O)Nc1ccc(Br)cc1,inactive
11,C1CN2CCC1CC2,inactive
12,C=CCCC#N,inactive
13,CC1N=C(N)OC1c1ccccc1 (stereo not given),inactive
14,CN1COCN(Cc2cnc(Cl)s2)/C1=N\[N+](=O)[O-],inactive
15,CC[C@@H](CO)NC(=O)[C@@H]1C=C2c3cccc4c3c(cn4C)C[C@H]2N(C)C1,inactive
16,Cn1c(CCCC(=O)O)nc2cc(N(CCCl)CCCl)ccc21,inactive
17,CC(Cc1ccccc1)NCCCCl (stereo not given),inactive
18,Cc1cc(OC(=O)N(C)C)nn1C(=O)N(C)C,inactive
19,CCSC(=O)Cl,inactive
20,OP(O)c1ccccc1,inactive

row,Structure (SMILES),outcome
1,Cc1ccc(Cl)c(O)c1,inactive
2,BrCC1CO1 (stereo not given),inactive
3,CC(C)NCC(O)c1ccc([N+](=O)[O-])cc1 (stereo not given),inactive
4,CCN1CCCC1CNC(=O)C(O)(c1ccccc1)c1ccccc1 (stereo not given),inactive
5,Cc1ccc(S(=O)(=O)N[C@@H](CCCCN)C(=O)CCl)cc1,inactive
6,CCC(=O)OC1(c2ccccc2)CCN(C)CC1,inactive
7,CC(C)(C)C(=O)Cl,inactive
8,CCCOC(=O)Cc1ccc(OCC(=O)N(CC)CC)c(OC)c1,inactive
9,COc1ccc(C=O)cc1O,inactive
10,O=C(O)c1c(Cl)ccc2cc(Cl)cnc12,inactive
11,C(COCC1CO1)OCC1CO1 (stereo not given),inactive
12,CC(C)(C)c1cc(O)ccc1O,inactive
13,CCCCCCCC(=O)Cl,inactive
14,COC(=O)[C@@H](N)CCCN/C(N)=N/[N+](=O)[O-],inactive
15,CCN(CC)C1CCCCC1,inactive
16,NC1(c2ccccc2)CCCCC1,inactive
17,NNC(N)=O,inactive
18,CCOC(=O)NC(C)(C)Cc1ccc(Cl)cc1,inactive
19,CC1=C2[C@H]3OC(=O)[C@@H](C)[C@@H]3CC[C@@]2(C)C=CC1=O,inactive
20,CC(=O)OCC1=C(C(=O)O)N2C(=O)[C@@H](N)[C@H]2SC1,inactive
